Screening results deposited in PubChem by National Center for Advancing Translational Sciences (NCATS).
Sampled rows, rich in hits. Any-hit rate of the full collection: about 3.6%.
VDR inhibitor – blocks the human vitamin D receptor. VDR-SRC2-3 peptide fluorescence polarization, 2 h. 400,000 compounds, 0.93% hits. Potency, µM, inactives show max response, negative = inhibition, hits mostly inhibitors. P11473; further: potency means the concentration at half of the fitted maximal effect; on the % scale 0 is the no-effect control and ±100 the full control effect
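VDR–SRC2-3 interaction, FP format. Cmpds 23 nl via pintool, brief spin, 2 h ambient incubation.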
Rango dissoc inh – inhibition of RanGTP-driven Rango-importin beta dissociation; 340,000 compounds, 0.071% hits; Potency, µM (highest dose often 46.1 µM), for inactives: at the top dose activity change, negative = inhibition; O95149+P62826; Biochemical FRET Rango-importin beta, RanGTP-induced dissociation; calls by dose curve; further: potency means the concentration at half of the fitted maximal effect; % of control where 0% means no effect; nearly all actives have a fitted effect of over 45% in size
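Quantitative HTS using a FRET biosensor: 0.1 uM Rango, 0.25 uM importin beta, 0.6 uM Ran, 2 mM GTP, 0.2 uM RCC1 final, PBS with DTT, Tween-20 and BSA. Post-read taken 45 min after Ran addition.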
Rango-impB inh – inhibitors of Rango-importin beta complex formation | Rango CFP/YFP FRET sensor + importin beta, 45 min | Potency, µM (titrated, usually from 92.2 µM), without a hit: top-dose inhibition of complex formation | 340,000 compounds, 0.031% hits | AID 540263; calls by dose curve;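 further: potency means the concentration at half of the fitted maximal effect; 0% = DMSO wells and 100% = buffer wells lacking importin beta; nearly all actives have a fitted effect of over 15% in size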
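FRET biosensor (snurportin 1 IBB flanked by EYFP and cerulean), 50 nM, with compound 5 min, then 0.125 microM importin beta in PBS, 1 mM DTT, 0.02% Tween-20, 0.1% BSA. CFP/YFP ratio read after 45 min at room temperature; pre-read flags interference.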
PLK1 PBD block – inhibitors of human PLK1 polo-box domain binding | P53350 | Plk1 PBD binding of FITC phosphopeptide, fluorescence polarization | Potency, µM, for inactives: max response, negative = inhibition, usual class: inhibitors | 360,000 compounds, 2.8% hits | AID 720504; further: potency means the concentration at half of the fitted maximal effect; series mostly up to about 57 µM; on the % scale 0 is the no-effect control and ±100 the full control effect; nearly all actives have a fitted effect of over 65% in size
GCN5L2 inh – blocks human GCN5L2 histone acetyltransferase | GCN5L2 HAT assay, ThioGlo1 CoA-SH fluorescence | Potency, µM (highest dose often 58.9 µM), without a hit: top-dose activity change, negative = inhibition, usual class: inhibitors | Q92830 | 390,000 compounds, 0.21% hits; further: potency means the concentration at half of the fitted maximal effect; on the % scale 0 is the no-effect control and ±100 the full control effect
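Free CoA generated was detected with ThioGlo1 (50uM) fluorescence at Ex340nm/Em540nm, read immediately and after 20 min at room temperature. Enzyme, 20 nM in HEPES pH 7.5 buffer, saw compounds 15 min before adding 75uM H3(1-25) peptide and 70uM acetyl-CoA.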
PI5P4Ka inh – PI5P4K alpha (human) kinase inhibition; PI5P4Kalpha enzyme, ADP-Glo luminescence, 60 min; stronger effect = lower value; 330,000 compounds, 1.2% hits; max response, %; P48426; active means max response of -50% or lower; inconclusive means between -30% and -50%; inactive means -30% or higher; further: value at the top dose of about 77 µM; on the % scale 0 is the no-effect control and ±100 the full control effect
Target sequence (P48426 whole entry, looked up): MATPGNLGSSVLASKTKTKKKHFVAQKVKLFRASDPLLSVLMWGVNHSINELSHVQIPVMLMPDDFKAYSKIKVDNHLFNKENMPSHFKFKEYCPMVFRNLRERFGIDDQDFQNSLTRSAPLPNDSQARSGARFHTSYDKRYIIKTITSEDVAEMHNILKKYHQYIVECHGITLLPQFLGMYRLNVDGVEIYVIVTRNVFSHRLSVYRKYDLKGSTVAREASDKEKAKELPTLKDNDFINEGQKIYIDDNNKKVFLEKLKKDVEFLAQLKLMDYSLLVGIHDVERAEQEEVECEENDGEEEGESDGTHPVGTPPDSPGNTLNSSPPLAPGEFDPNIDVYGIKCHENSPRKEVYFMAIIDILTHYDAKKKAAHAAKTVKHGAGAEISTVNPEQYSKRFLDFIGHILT
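Compounds were pin-transferred onto PI5P4Kalpha and substrate in HEPES pH 7.4 buffer with EGTA, CHAPS and 5% DMSO. ATP (5 microM final) started the reaction, which ran 60 minutes at room temperature before ADP-Glo detection.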
Active calls of the source: *; [ ] = dose if it differs, or a comment. Unless noted, the call rests on the fitted dose curve; in most records, active means well fitted curve in the direction sought with a large enough effect; inconclusive means small, poorly fitted or top-dose-only effect, or another doubt; inactive means no such curve, though single readings can be large; an effect the other way counts as inactive or inconclusive.

Screening CC[C@H]1OC(=O)[C@H](C)C(=O)[C@H](C)[C@@H](OC2O[C@H](C)C[C@H](N(C)C)[C@@H]2O)[C@@](C)(OC)C[C@@H](C)C(=O)[C@@H](C)C2N(CCCCn3cnc(-c4cccnc4)c3)C(=O)O[C@@]21C (stereo partly specified) returned VDR inhibitor -4% and GCN5L2 inh 4%.
For CN1/C(=C/C(=S)NC(=O)C2(C)CC2(Cl)Cl)C(C)(C)c2ccccc21 (stereo unspecified) the results were VDR inhibitor 15%, Rango dissoc inh 0.52µM*[inhibitor], Rango-impB inh inconclusive, PLK1 PBD block -1%, GCN5L2 inh -2% and PI5P4Ka inh -1.
CC(C)(C)c1ccc(C(=O)CCCN2CCC(OC(c3ccccc3)c3ccccc3)CC2)cc1 was read as VDR inhibitor 2% and GCN5L2 inh 2%.
For COc1cc(/C=N/N2C(=O)CSC2=S)ccc1O the results were VDR inhibitor -5%, Rango dissoc inh -23%, Rango-impB inh 6%, PLK1 PBD block -18%, GCN5L2 inh -8% and PI5P4Ka inh -51*.
CSc1ccc(C2CC(=O)Oc3c2c(=O)n(C)c2ccccc32)cc1 (stereo unspecified) was read as VDR inhibitor -7% and GCN5L2 inh -2%.
NNc1ccc([N+](=O)[O-])c2[nH][nH]c(=O)c12 was read as PLK1 PBD block 24µM* and PI5P4Ka inh -83*.
For O=C(O)Cc1cccc(OCCCN(Cc2cccc(C(F)(F)F)c2Cl)CC(c2ccccc2)c2ccccc2)c1 the results were VDR inhibitor 40µM* and GCN5L2 inh 11µM*.
Screening Cc1cccc(Nc2nnc(SC/C(O)=C(\C#N)c3nc4ccccc4[nH]3)s2)c1C returned VDR inhibitor 19%, Rango dissoc inh inconclusive, Rango-impB inh -13%, PLK1 PBD block -21%, GCN5L2 inh -6% and PI5P4Ka inh -59*.
Screening C=CCNC(=S)Nc1sc2c(c1C(N)=O)CCCC2 returned VDR inhibitor inconclusive, Rango dissoc inh -20%, Rango-impB inh -1%, PLK1 PBD block 13µM*, GCN5L2 inh -5% and PI5P4Ka inh inconclusive.
For COC(=O)c1ccn(CSc2cc(Cl)ccc2Cl)n1 the results were VDR inhibitor -19%, Rango dissoc inh 1%, Rango-impB inh -1%, PLK1 PBD block 24µM*, GCN5L2 inh -3% and PI5P4Ka inh 0.
`O=c1ccc2cc3c4c(c2o1)CCCN4CCC3` gave VDR inhibitor 2%, Rango dissoc inh inconclusive, Rango-impB inh inconclusive, PLK1 PBD block 17µM*, GCN5L2 inh inconclusive and PI5P4Ka inh 2.
Cc1c(Cl)cccc1NC(=S)NC1CC1 was read as VDR inhibitor -25%, Rango dissoc inh 15%, Rango-impB inh 2%, PLK1 PBD block -4%, GCN5L2 inh 4% and PI5P4Ka inh 0.
COc1cc(C2C3=C(Nc4nc(N)[nH]c(=O)c42)c2ccccc2C3=O)ccc1O (stereo unspecified) was read as VDR inhibitor -17%, Rango dissoc inh -3%, Rango-impB inh -1%, PLK1 PBD block -7%, GCN5L2 inh 8% and PI5P4Ka inh -71*.
Screening Cc1nc(-c2ccc(Cl)cc2)sc1CCNC(=O)C(=O)Nc1ccc(F)cc1F returned VDR inhibitor 6% and GCN5L2 inh -11%.
Screening COc1ccc(CC(=O)NCc2nc3cccnc3n2Cc2ccc(C)cc2)cc1OC returned VDR inhibitor 2% and GCN5L2 inh -5%.
For Cc1cccc(CCNc2ncnc3onc(-c4ccc(Cl)cc4)c23)c1 the results were VDR inhibitor -9% and GCN5L2 inh -2%.
For Nc1c(SCCC(=O)O)ccc2c1C(=O)c1ccccc1C2=O the results were VDR inhibitor 14%, Rango dissoc inh 0%, Rango-impB inh 0%, PLK1 PBD block -5%, GCN5L2 inh -8% and PI5P4Ka inh -87*.
COc1ccccc1NC(=O)C(=O)NNS(=O)(=O)c1ccc2ccccc2c1 was read as VDR inhibitor -18%, Rango dissoc inh 16%, Rango-impB inh 0%, PLK1 PBD block -19%, GCN5L2 inh -10% and PI5P4Ka inh -3.
`COc1cccc(C(=O)Nc2ccccc2C(=O)OCc2cc(=O)n3nc(C4CC4)sc3n2)c1` gave VDR inhibitor 6% and GCN5L2 inh -4%.
For CC1(C)CC(=O)C(C=NCCCN2CCOCC2)=C(O)C1 the results were VDR inhibitor -17%, Rango dissoc inh 20%, Rango-impB inh 2%, PLK1 PBD block 30µM*, GCN5L2 inh 0% and PI5P4Ka inh -7.
CC1=CC(C)(C)N2C(=O)C(=O)c3cc(OC(=O)c4ccco4)cc1c32 was read as VDR inhibitor inconclusive, Rango dissoc inh -16%, Rango-impB inh -2%, PLK1 PBD block 27µM*, GCN5L2 inh 5% and PI5P4Ka inh inconclusive.
CCc1c(C)sc(NC(=O)C2CCCO2)c1C#N (stereo unspecified) was read as VDR inhibitor inconclusive, Rango dissoc inh -27%, Rango-impB inh 0%, PLK1 PBD block 24µM*, GCN5L2 inh -6% and PI5P4Ka inh -17.
Screening OCc1cn(-c2ccccc2)nn1 returned VDR inhibitor 0%, Rango dissoc inh 16%, Rango-impB inh 3%, PLK1 PBD block -11%, GCN5L2 inh 2% and PI5P4Ka inh 15.
For O=C(Cn1cnc2sc(-c3ccccc3)cc2c1=O)NCc1ccccc1 the results were VDR inhibitor 0%, Rango dissoc inh 0%, Rango-impB inh 1%, PLK1 PBD block -7% and GCN5L2 inh -30%.
Screening CCN(CC)c1ccc(NC(=O)CSc2nnc3nc(C)cc(C)n23)cc1 returned VDR inhibitor -10%, Rango dissoc inh 23%, Rango-impB inh -1%, PLK1 PBD block 17µM*, GCN5L2 inh -25% and PI5P4Ka inh 2.
Screening COc1cc(C2c3cc4c(cc3C(OC3OC5COC(C)O[C@@H]5C(O)C3O)C3COC(=O)C23)OCO4)cc(OC)c1O (stereo partly specified) returned VDR inhibitor 0% and GCN5L2 inh 13%.
For CCC(C)NC(=O)c1ccc2nc(-c3ccco3)c(-c3ccco3)nc2c1 (stereo unspecified) the results were VDR inhibitor 50µM*.
Screening O=[N+]([O-])c1ccc(Cc2ccc([N+](=O)[O-])cc2)cc1 returned VDR inhibitor 1%, Rango dissoc inh -16%, Rango-impB inh 3%, PLK1 PBD block -6% and PI5P4Ka inh -2.
Screening COc1ccc2c(c1)C(=O)[C@H](OC(=O)N[C@H]1CCCc3ccccc31)[C@@H](c1ccc(OC)c(Br)c1)O2 returned VDR inhibitor 6%.
